Beta cell apopt – beta cell apoptosis inhibition | INS-1E cytokine-induced death, ATP luminescence, 48 h; percent of positive-control rescue, neutral wells zero | protection from apoptosis, % (concentration not given with the values) | 0.8% of 300,000 active | AID 435005;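 active = Every replicate reaches about 75%, or at least half do and their mean reaches it too, limit read from the data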;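 also: higher means more ATP so stronger rescue from cytokine killing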
MPTP inh – inhibitors of mitochondrial permeability transition pore | AID 602449 | 1.4% of 360,000 active | inhibition, % at 10 µM | isolated mouse mitochondria, Ca2+ swelling absorbance, 30 min;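 active = inhibition of 50% or more, scaled per plate between neutral and stimulator controls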
CSC inhib – blocks cancer stem cells; cancer stem cell-like cells viability, luminescence; inhibition, % at 7.5 µM; 1.1% of 300,000 active; AID 2717; in the data active = inhibition above about 75%; tested in HMLE shEcad cells
NR3A LBD binder – NR3A (human) ligand-binding domain modulation; AID 1259313; 2.5% of 340,000 active; Tm shift relative to glycine control, % at 25 µM; NR3A LBD differential scanning fluorimetry, Tm shift; 0% = protein alone, 100% = glycine-bound protein;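 active = melting temperature shift of at least 10% of the positive control shift, at one fixed dose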
Mdm2-MdmX inh – human Mdm2/MdmX binding inhibition; O15151+Q00987; SaOS-2 split-luciferase Mdm2/MdmX complementation, luminescence; inhibition, % at 8 µM; 3% of 330,000 active; AID 485346;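 active = inhibition of at least 50% at 8 µM in the primary screen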
SKKanGAS inh – inhibitors of SKKanGAS S. pyogenes growth in kanamycin (SK-promoter or general growth effect); inhibition, % at 7.5 µM; 1.3% of 300,000 active; BacTiter-Glo, 6 h;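 active = mean replicate score, as percent of positive control median, at least 50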;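 also: strain carries kanamycin resistance gene driven by streptokinase promoter and grows in 40 µg/ml kanamycin; loss of luminescence reflects streptokinase promoter inhibition or plain growth inhibition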
Numbers stand for hits; i = inactive; ? = inconclusive; nt = not tested or not shown. Rows were chosen to be rich in hits. Some 6.9% of all compounds tested hit in one or more screens of this group.

SMILES	Beta cell apopt	MPTP inh	CSC inhib	NR3A LBD binder	Mdm2-MdmX inh	SKKanGAS inh
O=C(c1cncs1)N1CCCC(CNS(=O)(=O)c2cccs2)C1 (centres undefined)	i	i	i	i	i	i
Cn1/c(=N/N=C/c2ccc(N3CCOCC3)cc2)sc2ccccc21	i	i	i	i	i	i
Cc1ccc(CNC(=O)Nc2ccc(Cl)cc2)cc1	i	i	i	i	i	i
COC(=O)c1c(NC(C)=O)sc2c1CCCC2	i	i	i	i	i	i
O=C(Nc1ccc2oc(-c3cccnc3)nc2c1)c1cccnc1	i	i	i	i	i	i
Cc1ccc(O)c(/C=N/NC(=O)c2[nH]ncc2Br)c1	84.3	i	i	i	i	i
O=C(CN1C(=O)NC(Cc2ccccc2)C1=O)Nc1ccc(OC(F)F)cc1 (centres undefined)	i	i	i	i	i	i
Cc1cc(C)nc(SCC(=O)Nc2nc(-c3ccccc3)c(-c3ccccc3)o2)n1	i	i	i	i	i	i
CC(C)COc1ccc(C(=O)N2C(=O)c3ccc(N)cc3C2=O)cc1	i	i	i	i	i	i
CCOC(=O)c1c(NC(=O)CSc2nnnn2-c2ccccc2)sc2c1CCC(C)C2 (centres undefined)	i	i	i	17	i	i
CCn1c(SCc2cccc(F)c2)nc2c(c1=O)SCC2	i	i	i	i	i	i
O=C(CCN1CCCCCC1)Nc1ccc(F)c(F)c1	i	i	i	673.0	i	i
Cc1cc(Cl)ccc1OCC(=O)N1CCCCC1	i	i	i	i	i	i
Cc1ccc([N+](=O)[O-])c(OCCN2CCCCCC2)c1	78.8	i	i	i	i	i
Cc1cccc(CSc2ncnc3c2cnn3Cc2ccccc2)c1	i	i	i	i	i	76
Cc1ccc(-c2cc(-c3ccccc3[N+](=O)[O-])[nH]n2)c(O)c1	i	i	i	i	i	i
Cc1nc(-c2ccccc2Cl)sc1C(=O)/C=C/N(C)C	i	i	i	i	i	i
Clc1cccc(-c2cccc3nccn23)c1	nt	i	nt	nt	nt	nt
Cc1cc(C)c(OC2(c3ccccc3)OC(=O)c3ccccc32)c(C)c1 (centres undefined)	i	i	i	16	i	i
CC1=NN(C(N)=S)C(=O)C1N=Nc1ccc(C)c(Br)c1 (centres undefined)	i	i	i	12	i	i
Cc1ccc(NC(=O)CNC(=O)c2cccs2)cc1S(=O)(=O)Nc1ccc(Cl)cc1	i	i	i	12	nt	i
O=c1c2ccc(Cl)cc2nc2n1CC/C2=C\c1cccc(O)c1	i	i	i	23.4	i	i
CNC(C)C(=O)NC(C(=O)N1CCCC1C(=O)Nc1ccc2ncccc2c1)C(C)C (centres undefined)	i	i	i	i	i	nt
Cc1nn(Cc2ccc(C(=O)Nc3nc4c(C)cccc4s3)o2)c(C)c1Br	i	i	i	i	i	57.6
Cc1cccc2c(=O)n3c(cc12)-c1[nH]c2ccccc2c1CC3	nt	i	nt	i	nt	nt
SMILES	Beta cell apopt	MPTP inh	CSC inhib	NR3A LBD binder	Mdm2-MdmX inh	SKKanGAS inh
CCC(C)c1ccccc1N1CC(C(=O)Nc2ccc(N3CCOCC3)cc2)CC1=O (centres undefined)	i	i	i	i	i	nt
CCOc1ccc(Oc2cc(NC(=O)c3ccco3)cc([N+](=O)[O-])c2)cc1	i	i	i	i	nt	nt
O=C(O)C1CCC(=O)N1C(=O)OCc1ccccc1 (centres undefined)	i	i	i	i	i	i
CC1CCCC(NC(=O)Cn2cc(C(F)(F)F)cc(Cl)c2=O)C1C (centres undefined)	i	i	i	i	i	nt
COc1ccccc1NC(=O)Nc1nc(CC(=O)Nc2cccc(F)c2)cs1	i	i	i	28.3	i	i
CCc1ccc(S(=O)(=O)Nc2ccc(O)c3ccccc23)cc1	?	i	91.9	i	i	i
Cc1ccc(C(=O)OCC(=O)NC2CCCC(C)C2C)cc1S(=O)(=O)N1CCCCC1 (centres undefined)	i	i	nt	i	i	nt
Nc1cc2c(cc1Br)-c1ccccc1C2=NO	nt	i	nt	31	nt	nt
CCOC(=O)C(C)(C)NS(=O)(=O)c1ccc(Cl)c([N+](=O)[O-])c1	i	i	i	i	i	i
NNc1nc(-c2ccccc2)nc2sc3c(c12)CCCC3	i	i	i	i	i	i
O=C(O)c1ccc(N=Nc2c(O)[nH]c3ccc(Br)cc23)cc1	i	i	i	i	i	71.0
CC(C)(C)Sc1ccc2nc3c(n2c1)CCCC3	101	i	i	i	i	i
CCOc1ccccc1NC(=O)C(Sc1nnnn1C)c1ccccc1 (centres undefined)	i	i	i	i	i	i
CC(=O)c1c(C)[nH]c(C(=O)OCc2cccc(Cl)c2)c1C	75	i	i	i	i	i
CCC(=O)Nc1ccc(NC(=O)c2oc3ccccc3c2C)cc1	i	i	i	28.9	i	i
Cc1cc(=O)c2ccc(C(F)(F)F)cc2[nH]1	i	i	i	i	i	i
Cc1ccc(NS(=O)(=O)c2ccc(NC(=O)C(C)Sc3ccc(Cl)cc3)cc2)c(C)c1 (centres undefined)	i	i	77	13	i	i
Cc1ccc(S(=O)(=O)N2CCOCC2)cc1NC(=O)CSc1nc2ccccc2c(=O)n1Cc1ccccc1	nt	i	nt	14	i	i
CC(=O)c1ccc(NC(=S)NCc2cccnc2)cc1	100	i	i	i	i	i
Oc1ccc(/C=N/Nc2cccc(Cl)n2)c(O)c1	i	i	i	27	i	i
CCc1c(C)sc(NC(=S)N2CCN(C(=O)C3CCCO3)CC2)c1C(=O)OC (centres undefined)	i	i	i	i	i	i
Cc1n[nH]c(=O)c2c(NC(=O)CSc3c(Cl)cccc3Cl)oc(C)c12	i	i	i	i	i	i
Cc1ccc(-c2nnn3c2nc(NC(C)C)c2ccccc23)cc1	i	i	i	23	i	i
Clc1cccc(N/N=C/c2ccc(N3CCOCC3)s2)c1	nt	i	i	19	i	i
NC(=O)c1ccccc1NC(=O)CCCCCn1nnc2ccccc2c1=O	i	i	i	12	i	i
Fc1ccc(Nc2ccc(-c3ccc(F)cc3)nn2)cc1	i	i	i	26	i	i
Cc1onc(-c2ccccc2)c1C(=O)Nc1nncs1	i	i	i	i	i	i
CC(C)(C)c1ccc(C(=O)Nc2ccc(CN3CCS(=O)(=O)CC3)cc2)cc1	i	i	i	i	i	i
CCc1cc[n+](C2=C([O-])c3ccccc3C(=O)/C2=N\S(=O)(=O)c2cccs2)cc1	106	i	i	i	i	89
COc1ccc(-c2ccc(C#N)c(SCC(=O)NCCc3ccccc3)n2)cc1OC	i	i	i	i	i	nt
